Potency, outcome and max response data for twelve molecules are collected here from PubChem BioAssay (NCATS).

Test [1] in a line: Quantitative High-Throughput drug screen in 47 multiple myeloma cell lines against the NCATS MIPE library collection: KMS28BM_JCRB cell viability assay (AID 1919874). Note: nearly all actives have a fitted effect of over 35% in size. Note: potency is the fitted concentration of half-maximal effect. The following applies: CellTiter-Glo ATP, 48 h; series mostly up to 45.8 µM. In outline: (§1)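 Viability after 48 h drug exposure was measured as ATP-dependent luminescence. Cells, 500 per well, sat at 37 °C under 5% CO2; DMSO wells set 100%, media-only wells 0%.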
For orientation: In ATP-based viability assays light output follows the ATP content of the culture.

Test [2] is described as follows: Quantitative High-Throughput drug screen in 47 multiple myeloma cell lines against the NCATS MIPE library collection: KMS11_JCRBsus cell viability assay (AID 1919873). Note: nearly all actives have a fitted effect of over 50% in size. Note: potency is the fitted concentration of half-maximal effect. Conditions: KMS11 myeloma viability, CellTiter-Glo ATP luminescence, 48 h; series mostly up to 45.8 µM. In a few lines: as §1
Test [3] has as its target Cytochrome P450 3A4 (Homo sapiens) (UniProt P08684). In words: qHTS for inhibitors of CYP3A4 against the NCATS DSHEA and TCM libraries (AID 1919971).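 Note: % is set by controls: 0 for no effect and ±100 for the full control effect; inhibition lowers luminescence from luciferin made by CYP3A4.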 The following applies: recombinant CYP3A4 enzyme activity, luminescence qHTS; series mostly up to 34.1 µM. In a few lines:
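Luminescent P450-Glo readout. Enzyme plus pro-luciferin substrate in manufacturer buffer (typically 100 mM KPO4); 15 min RT preincubation; 1x NADPH regenerating system, 30-45 min RT in the dark; detection reagent 30 min.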
(In general: Quantitative high-throughput screening tests each substance at several concentrations.)

For test [4], the target named is Cytochrome P450 2D6 (Homo sapiens) (UniProt P10635). In words: qHTS for inhibitors of CYP2D6 against the NCATS DSHEA and TCM libraries (AID 1919972). Note: % is set by controls: 0 for no effect and ±100 for the full control effect. The following applies: CYP2D6 enzymatic inhibition, luminescence qHTS; series mostly up to 34.1 µM. In outline: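 Steps: enzyme plus luciferin substrate dispensed; test substances pinned; 15 min RT; 1x NADPH regenerating solution added, 30–45 min RT protected from light; detection reagent, 30 min RT; luminescence measured. Minus-enzyme wells as background.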

A short description of test [5]: KB-3-1 P-gp reporter qHTS against the NCATS DSHEA and TCM libraries (AID 1919975). Note: 0% is about no effect. The following applies: KB-3-1 parental cells, CellTiter-Glo luminescence viability, 72 h; series mostly up to 26.1 µM. In outline: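 Parental KB-3-1 human cervical adenocarcinoma cells (500 cells/well, DMEM + 10% FBS) were treated with substances for ~72 h at 37C; viability was read by CellTiter-Glo luminescence.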

Test [6] can be described thus: qHTS Counterscreen for compound interference against the NCATS DSHEA and TCM libraries (AID 1919978). Note: % of control where 0% means no effect. Conditions: firefly luciferase detection reagent interference, luminescence. In outline:
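D-luciferin (1 uM final) or 100 mM potassium phosphate buffer alone was preincubated 15 min at RT with compounds (19.5 nM to 39.8 uM final). Luciferin detection reagent was then added and luminescence read after 30 min at RT.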

A short description of test [7]: Dual reporter qHTS for agonist of Pregnane X Receptor (hPXR) against the NCATS DSHEA and TCM libraries: Fluorescence readout (AID 1920058). Note: 0% is about no effect. Conditions: PXR dual reporter cells; series mostly up to 40 µM. In a few lines:
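hPXR-Luc HepG2 cells (2000/well) in phenol red-free medium with charcoal-stripped FBS attached for 5 h, then were exposed to compounds for about 24 h at 37 °C. Viability was read by CellTiter-Fluor fluorescence (Ex/Em 405/540 nm) after 1 h.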

Unmarked numbers belong to inactive results. Records with an inconclusive call do not appear. Active and inactive are the calls of the source. Calls come from the whole dose curve; as a rule, active = well fitted curve in the direction sought with a large enough effect; inconclusive = small, poorly fitted or top-dose-only effect, or another doubt; inactive = no such curve, though single readings can be large; an effect the other way counts as inactive or inconclusive.

Sequence of Cytochrome P450 2D6 (Homo sapiens) (P10635 whole entry, looked up): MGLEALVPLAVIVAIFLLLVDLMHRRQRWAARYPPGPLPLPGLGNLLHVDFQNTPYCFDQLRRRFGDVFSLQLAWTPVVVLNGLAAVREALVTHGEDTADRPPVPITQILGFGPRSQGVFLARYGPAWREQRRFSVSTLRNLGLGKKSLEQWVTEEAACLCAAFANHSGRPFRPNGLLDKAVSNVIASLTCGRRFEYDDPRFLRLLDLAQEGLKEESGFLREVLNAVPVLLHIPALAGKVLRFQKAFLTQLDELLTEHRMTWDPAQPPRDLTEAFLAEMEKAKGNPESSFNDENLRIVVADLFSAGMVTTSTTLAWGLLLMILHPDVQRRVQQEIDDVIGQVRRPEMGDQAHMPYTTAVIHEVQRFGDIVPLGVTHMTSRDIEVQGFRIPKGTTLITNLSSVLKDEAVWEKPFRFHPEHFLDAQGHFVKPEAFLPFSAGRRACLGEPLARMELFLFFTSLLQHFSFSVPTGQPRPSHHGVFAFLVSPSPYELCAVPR
Sequence of Cytochrome P450 3A4 (Homo sapiens) (P08684 whole entry, looked up): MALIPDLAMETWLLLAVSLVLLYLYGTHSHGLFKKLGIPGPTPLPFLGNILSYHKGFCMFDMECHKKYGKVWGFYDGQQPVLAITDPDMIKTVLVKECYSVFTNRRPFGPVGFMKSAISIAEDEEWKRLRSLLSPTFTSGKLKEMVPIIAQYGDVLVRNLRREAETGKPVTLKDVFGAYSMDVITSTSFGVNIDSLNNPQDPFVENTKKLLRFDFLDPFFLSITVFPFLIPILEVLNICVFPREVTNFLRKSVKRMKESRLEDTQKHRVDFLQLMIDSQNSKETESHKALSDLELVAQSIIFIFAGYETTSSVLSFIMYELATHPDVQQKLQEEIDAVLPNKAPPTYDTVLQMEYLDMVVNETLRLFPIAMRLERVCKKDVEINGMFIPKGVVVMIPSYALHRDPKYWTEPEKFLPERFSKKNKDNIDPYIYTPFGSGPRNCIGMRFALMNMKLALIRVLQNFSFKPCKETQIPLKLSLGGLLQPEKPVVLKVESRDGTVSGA

Regarding `CN1CCC(COc2cnc(-c3cccc(Cn4nc(-c5cccc(C#N)c5)ccc4=O)c3)nc2)CC1`, the Potency result in test [1] was “inactive”.

`C[C@H]1O[C@@H](n2cc(F)c(=O)[nH]c2=O)[C@H](O)[C@H]1O`: the Potency in test [2] is 7.43 µM (active). The Potency result in test [1] was “inactive”.

`O=c1[nH]c(=O)n([C@H]2C[C@@H](O)[C@@H](CO)O2)cc1C(F)(F)F`: the Potency was 6.62 µM (active) in test [2] and 9.35 µM (active) in test [1].

For `CC(=O)Nc1cccc(-n2c(=O)n(C3CC3)c(=O)c3c(Nc4ccc(I)cc4F)n(C)c(=O)c(C)c32)c1`, in test [1], the Potency entry is “inactive”.

For the molecule `CC1=C(CC(=O)O)c2cc(F)ccc2C1=Cc1ccc(S(C)=O)cc1` (centres undefined), the Potency in test [2] is 3.72 µM (active); in test [1], 9.35 µM (active).

As for `O=C1C(c2c(O)[nH]c3ccccc23)=Nc2ccccc21`, the Potency entry in test [2] and in test [1] was “inactive” in each case.

Take `CC(C)(CO)[C@@H](O)C(=O)NCCC(=O)O`: the Potency result in test [2], in test [1] and in test [7] was “inactive” in each case. Moreover, the result in test [3], in test [4] and in test [5] was inactive. Besides, the max response in test [6] is -1.56%.

Take `CCC=CC[C@H]1C(=O)CC[C@@H]1CC(=O)OC`: the Potency entry in test [1] was “inactive”.

Turning to `CN(C)CCOc1cc(-c2cn[nH]c2)ccc1NC(=O)C1COc2ccccc2O1` (centres undefined), the Potency in test [1] was 5.9 µM (active).

Consider `O=C(c1ccc(F)c(F)c1Nc1ccc(I)cc1F)N1CC(O)([C@H]2CCCCN2)C1`, for which the Potency in test [2] was 18.7 µM (active); in test [1] it was 20.9 µM (active).

With `CC[C@H](NC(=O)[C@H](C)NC)C(=O)N1C[C@@H](O)C[C@H]1Cc1c(-c2[nH]c3cc(F)ccc3c2C[C@H]2C[C@H](O)CN2C(=O)[C@H](CC)NC(=O)[C@H](C)NC)[nH]c2cc(F)ccc12`, the Potency entry in test [1] was “inactive”.

In the case of `CN1CC(=O)NC1=NC(=O)Nc1cccc(Cl)c1`, in test [2], the Potency is 11.8 µM (active). The Potency entry in test [1] was “inactive”.
